# In PubChem BioAssay (NCATS):
# Several values for one entry are separate records, joined by “and”; a condition that tells them apart may be missing. Identical values can stand only once. Unmarked numbers belong to inactive results. Results filed as inconclusive are left out. Activity calls are given as the source filed them. Unless noted, the call rests on the fitted dose curve; in most records, active means well fitted curve in the direction sought with a large enough effect; inconclusive means small, poorly fitted or top-dose-only effect, or another doubt; inactive means no such curve, though single readings can be large; an effect the other way counts as inactive or inconclusive.
# System: not listed separately
# Assay: Cell Viability - LYMP1-002 - Assay at 24 hr (AID 993); further: on the % scale 0 is the no-effect control and ±100 the full control effect
# Conditions: LYMP1-002 lymphoblastoid cells viability; series mostly up to 92.2 µM; activity change, negative = cytotoxicity: at the top concentration
# Procedure, shortened: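 Cells plated 2500/well, 5 hr 37 C; compounds added, 24 hr 37 C; CellTiter-Glo added, 30 min RT; luminescence read. Tetraoctylammonium bromide positive control. Hill-equation AC50.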
row,SMILES,"activity change, negative = cytotoxicity"
1,CCOc1ccc(NC(C)=O)cc1,-2.94%
2,NCCNc1cccc2ccccc12,-10.3%
3,O=C(O)c1ccc(S(=O)(=O)N(Cl)Cl)cc1,0.779%
4,C/C=C/c1ccc(O)c(OC)c1,-7.75%
5,CCOc1ccccc1C(N)=O,-0.774%
6,NC(=O)c1ccccc1O,3.63%
7,COc1ccc(C(Cl)=C(c2ccc(OC)cc2)c2ccc(OC)cc2)cc1,-22.1%
8,OC[C@H]1O[C@@H]2O[C@H]3[C@H](O)[C@@H](O)[C@@H](O[C@H]4[C@H](O)[C@@H](O)[C@@H](O[C@H]5[C@H](O)[C@@H](O)[C@@H](O[C@H]6[C@H](O)[C@@H](O)[C@@H](O[C@H]7[C@H](O)[C@@H](O)[C@@H](O[C@H]8[C@H](O)[C@@H](O)[C@@H](O[C@H]1[C@H](O)[C@H]2O)O[C@@H]8CO)O[C@@H]7CO)O[C@@H]6CO)O[C@@H]5CO)O[C@@H]4CO)O[C@@H]3CO,3.55%
9,COc1ccc(C(=O)c2ccccc2)c(O)c1,-4.49%
10,C=C[C@H]1CN2CC[C@H]1C[C@@H]2[C@@H](O)c1ccnc2ccc(OC)cc12,-11.3%
11,COc1cc([C@H]2Oc3cc([C@H]4Oc5cc(O)cc(O)c5C(=O)[C@@H]4O)ccc3O[C@@H]2CO)ccc1O,-1.8%
12,CCCN(CCC)S(=O)(=O)c1ccc(C(=O)O)cc1,-5.47%
13,CCCCC(CC)COC(=O)c1ccc(N(C)C)cc1 (configuration not stated),-3.55%
14,Oc1ccc(Cl)cc1Cc1cc(Cl)ccc1O,-24.8%

# System: not listed separately
# Assay: Cell Viability - LYMP1-002 - Assay at 40 hr (AID 994); further: nearly all actives have a fitted effect of over 60% in size; further: potency means the concentration at half of the fitted maximal effect;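 on viability change, negative = cytotoxic: 0% = DMSO only and full inhibition = 92 µM tetraoctylammonium bromide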
# Conditions: LYMP1-002 lymphoblastoid cell viability; series mostly up to 92.2 µM; viability change, negative = cytotoxic: at the top concentration
# Procedure, shortened: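 Luminescent ATP signal served as the viability readout, with decreases taken as toxicity. Cells were treated with compounds across a concentration range for 40 hours at 37 C, and AC50 values came from standard Hill modeling.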
SMILES,"viability change, negative = cytotoxic",Potency
CCOc1ccc(NC(C)=O)cc1,-4.45%,–
Oc1c(Cl)cc(Cl)c(Cl)c1Cc1c(O)c(Cl)cc(Cl)c1Cl,–,31.6 µM (active)
NCCNc1cccc2ccccc12,-24.7%,–
O=C(O)c1ccc(S(=O)(=O)N(Cl)Cl)cc1,-6.24%,–
C/C=C/c1ccc(O)c(OC)c1,-1.89%,–
CCOc1ccccc1C(N)=O,-10.5%,–
NC(=O)c1ccccc1O,-2.14%,–
COc1ccc(C(Cl)=C(c2ccc(OC)cc2)c2ccc(OC)cc2)cc1,-19.7%,–
OC[C@H]1O[C@@H]2O[C@H]3[C@H](O)[C@@H](O)[C@@H](O[C@H]4[C@H](O)[C@@H](O)[C@@H](O[C@H]5[C@H](O)[C@@H](O)[C@@H](O[C@H]6[C@H](O)[C@@H](O)[C@@H](O[C@H]7[C@H](O)[C@@H](O)[C@@H](O[C@H]8[C@H](O)[C@@H](O)[C@@H](O[C@H]1[C@H](O)[C@H]2O)O[C@@H]8CO)O[C@@H]7CO)O[C@@H]6CO)O[C@@H]5CO)O[C@@H]4CO)O[C@@H]3CO,-5.48%,–
COc1ccc(C(=O)c2ccccc2)c(O)c1,-5.11%,–
C=C[C@H]1CN2CC[C@H]1C[C@@H]2[C@@H](O)c1ccnc2ccc(OC)cc12,-6.68%,–
COc1cc([C@H]2Oc3cc([C@H]4Oc5cc(O)cc(O)c5C(=O)[C@@H]4O)ccc3O[C@@H]2CO)ccc1O,0.714%,–
CCCN(CCC)S(=O)(=O)c1ccc(C(=O)O)cc1,-4.65%,–
CCCCC(CC)COC(=O)c1ccc(N(C)C)cc1 (configuration not stated),-9.42%,–

# Target: alpha-glucosidase (Oryza sativa, rice) (UniProt Q653V4)
# Assay: Counterscreen for Glucocerebrosidase Inhibitors: qHTS Assay for Rice alpha-Glucosidase at pH 5.0 (AID 997);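 further: 0% = full activity with enzyme and -100% = basal without enzyme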
# Conditions: rice alpha-glucosidase enzyme activity; series mostly up to 76.9 µM; activity change, negative = inhibition: at the top concentration
# Procedure, shortened: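 Rice alpha-glucosidase (4 nM final) with 400 uM 4-methylumbelliferyl-alpha-D-glucopyranoside in citrate buffer pH 5.0, 20 min at room temperature, stopped at pH 10; fluorescence 365/440 nm, compounds 0.7 nM–77 uM, AC50 from Hill fits.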
row,SMILES,"activity change, negative = inhibition"
1,NS(=O)(=O)Cc1noc2ccccc12,2.8%
2,CN(C)CCC[C@@]1(c2ccc(F)cc2)OCc2cc(C#N)ccc21,-1.31%
3,CC(C)(C)NC[C@H](O)COc1nsnc1N1CCOCC1,-1.64%
4,NC(N)=NCc1cccc(I)c1,-2.82%
5,CN1CCC[C@@H]1CCO[C@](C)(c1ccccc1)c1ccc(Cl)cc1,-2.04%
6,CN=C(N)NCCC[C@H](N)C(=O)O,-2.21%

# System: not listed separately
# Assay: qHTS Assay for Lipid Storage Modulators (AID 1519; calls by dose curve; further: on the % scale 0 is the no-effect control and ±100 the full control effect)
# Conditions: Drosophila S3 cells, BODIPY lipid droplet/cell ratio, laser cytometry; at 25.7 µM (top of the series); cells loaded with oleic acid
# Procedure, shortened: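 Cells seeded at 5,000 per well were treated with compounds over a concentration series and loaded with oleic acid (400 uM, as added). Lipid droplet fluorescence (488 nm excitation, 500-530 nm channel) was read by laser-scanning cytometry and normalized to 20 uM Triacsin C.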
row,SMILES,"activity change, negative = inhibition"
1,O=C(O)CCC(=O)Nc1ccc(S(=O)(=O)Nc2nccs2)cc1,0.767%
2,c1ccc(CC2=NCCN2)cc1,0.322%
3,COc1ccc(C(=O)c2ccccc2O)c(O)c1,-7.39%
4,O=C1C(O)=C(O)C(=O)C(O)=C1O,-0.531%
5,CCN(CC)CCNC(=O)COc1ccc(OC)cc1,-2.56%
6,COc1ccc(C(Cl)=C(c2ccc(OC)cc2)c2ccc(OC)cc2)cc1,1.46%
7,CC(C)(C)NC[C@H](O)COc1nsnc1N1CCOCC1,-2.08%
8,COc1ccc(C(=O)c2ccccc2)c(O)c1,-0.0822%
9,CN1CCC[C@@H]1CCO[C@](C)(c1ccccc1)c1ccc(Cl)cc1,-6.95%
10,O=C(CCCN1CC=C(n2c(=O)[nH]c3ccccc32)CC1)c1ccc(F)cc1,1.32%
11,COc1cc(NS(=O)(=O)c2ccc(N)cc2)ncn1,1.08%
12,CCCN(CCC)S(=O)(=O)c1ccc(C(=O)O)cc1,-2.1%
13,CNCCc1ccccn1,-0.261%

# Same assay, conditions: Drosophila S3 cells, BODIPY lipid droplet/cell ratio, laser cytometry; at 57.5 µM (top of the series); cells loaded with oleic acid
row,SMILES,"activity change, negative = inhibition"
1,O=C(O)CCC(=O)Nc1ccc(S(=O)(=O)Nc2nccs2)cc1,7.18%
2,Oc1c(Cl)cc(Cl)c(Cl)c1Cc1c(O)c(Cl)cc(Cl)c1Cl,7.05%
3,c1ccc(CC2=NCCN2)cc1,2.41%
4,CN(C)CCC[C@@]1(c2ccc(F)cc2)OCc2cc(C#N)ccc21,0.0614% and -1.76%
5,COc1ccc(C(=O)c2ccccc2O)c(O)c1,4.5%
6,O=C1C(O)=C(O)C(=O)C(O)=C1O,9.14%
7,NC(=O)c1ccccc1O,8.72%
8,CCN(CC)CCNC(=O)COc1ccc(OC)cc1,3.31%
9,CC(C)(C)NC[C@H](O)COc1nsnc1N1CCOCC1,1.69%
10,COc1ccc(C(=O)c2ccccc2)c(O)c1,9.05%
11,NC(N)=NCc1cccc(I)c1,3.74%
12,O=C(CCCN1CC=C(n2c(=O)[nH]c3ccccc32)CC1)c1ccc(F)cc1,14.6%
13,COc1cc(NS(=O)(=O)c2ccc(N)cc2)ncn1,3.4%
14,CCCN(CCC)S(=O)(=O)c1ccc(C(=O)O)cc1,1.2%
15,CNCCc1ccccn1,1.62%
